This is a sample that favours compounds with a hit; in the whole collection about 17% have one here.
ClpP mod – qHTS Assay for Activators of ClpP | hit rate 1.9% among 340,000 | purified B. subtilis ClpP, FRET peptide cleavage, 20 min | ATP-dependent Clp protease proteolytic subunit (Bacillus subtilis (strain 168)), P80244 | Potency, µM (highest dose often 57.5 µM); active means well fitted falling curve with a large enough effect; inconclusive means small, poorly fitted or top-dose-only effect; inactive means no such curve, though single readings can be large or run the other way; further: the source files actives as falling curves though it sought activators and does not explain the sign; nearly all actives have a fitted effect of over 65% in size
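Purified B. subtilis ClpP, 10 microg/mL final in Tris/HCl pH8 with KCl, BSA, glycerol and Tween-20, cleaved an Abz/nitrotyrosine-quenched decapeptide. Fluorescence (ex 320, em 430) was read at 0 and 20 min at room temperature. Delta was normalized to 5.8 microM ADEP and DMSO/no-enzyme controls.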
TDP1 cell noCPT – qHTS for Inhibitors of human tyrosyl-DNA phosphodiesterase 1 (TDP1): qHTS in cells in absence of CPT; DT40 Tdp1-/- hTDP1 cells, no CPT, ATP luminescence, 48 h; Potency, µM (series often up to 46.2 µM), hits mostly inhibitors; hit rate 15% among 420,000; further: nearly all actives have a fitted effect of over 55% in size
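Stably hTDP1-transfected Tdp1-null chicken DT40 cells were treated with library compounds minus camptothecin and grown for at least 48 hr at 37 °C, after which cellular ATP was quantified by luminescence.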
DT40 TDP1 CPT – qHTS for Inhibitors of human tyrosyl-DNA phosphodiesterase 1 (TDP1): qHTS in cells in presence of CPT; hit rate 12% among 420,000; Potency, µM (series often up to 46.2 µM), most hits filed as inhibitors; chicken DT40 Tdp1-/-;hTDP1 cells + 20 nM CPT, ATP luminescence, 48 h; further: nearly all actives have a fitted effect of over 55% in size
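Chicken DT40 Tdp1-/- cells complemented with human TDP1, 400 cells/well, exposed to compounds plus 20 nM camptothecin for at least 48 h at 37 C; viability read as ATP content by CellTiter-Glo luminescence.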
TDP1 block – qHTS Assay for Inhibitors of Tyrosyl-DNA Phosphodiesterase (TDP1); Tyrosyl-DNA phosphodiesterase 1 (Homo sapiens), Q9NUW8; recombinant TDP1, AlphaScreen DNA substrate cleavage; Potency, µM (titrated, usually from 130 µM), hits mostly inhibitors; hit rate 0.28% among 350,000; further: nearly all actives have a fitted effect of over 40% in size
Target sequence (Q9NUW8 whole entry, looked up): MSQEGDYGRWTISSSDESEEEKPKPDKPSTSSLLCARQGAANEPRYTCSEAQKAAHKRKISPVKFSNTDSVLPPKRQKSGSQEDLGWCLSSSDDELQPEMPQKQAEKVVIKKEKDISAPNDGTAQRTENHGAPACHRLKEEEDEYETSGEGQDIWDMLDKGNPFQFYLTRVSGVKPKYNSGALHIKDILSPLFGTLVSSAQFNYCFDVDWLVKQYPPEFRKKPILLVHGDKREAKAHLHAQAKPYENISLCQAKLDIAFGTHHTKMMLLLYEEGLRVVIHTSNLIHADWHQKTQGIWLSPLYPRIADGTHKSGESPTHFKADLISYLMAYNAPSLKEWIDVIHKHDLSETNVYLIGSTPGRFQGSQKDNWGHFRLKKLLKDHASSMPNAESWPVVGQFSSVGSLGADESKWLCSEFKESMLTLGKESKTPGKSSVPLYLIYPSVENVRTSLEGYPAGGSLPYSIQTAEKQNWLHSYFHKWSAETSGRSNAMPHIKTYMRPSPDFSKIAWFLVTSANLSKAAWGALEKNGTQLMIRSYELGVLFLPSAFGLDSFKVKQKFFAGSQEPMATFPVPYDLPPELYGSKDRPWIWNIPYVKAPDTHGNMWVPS
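E. coli-derived human Tdp1, 1 nM final. Cpd preinc 15 min RT; substrate 15 nM final, 5 min RT; AS bead mix 10 ug/ml final, 10 min RT. Signal loss = tyrosine-FITC cleavage. No-enzyme wells = max signal.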
Each line names hits and unclear results; the compound was inactive in the other large screens. Unless noted, the call rests on the fitted dose curve; in most records, active means well fitted curve in the direction sought with a large enough effect; inconclusive means small, poorly fitted or top-dose-only effect, or another doubt; inactive means no such curve, though single readings can be large; an effect the other way counts as inactive or inconclusive.

CC(C)S(=O)(=O)c1oc(-c2cccs2)nc1S(=O)(=O)c1ccc(F)cc1	TDP1 cell noCPT 0.46µM, DT40 TDP1 CPT 0.65µM
Clc1ccc(-c2csc(N3CCSCC3)n2)cc1	none
O=C1C2=C(c3ccccc31)[N+](=O)[C@@H]1CCCC[C@@H]1N2[O-]	TDP1 cell noCPT inconclusive, DT40 TDP1 CPT inconclusive
Cc1[nH]c2ccccc2c1/C=N/Nc1nc(Nc2ccc(F)cc2)nc(N2CCOCC2)n1	none
COc1cc(OC)c2c(-c3ccccc3)cc(=O)oc2c1C(CCN1CCCCC1)c1ccc2c(c1)OCO2 (stereo not drawn)	TDP1 cell noCPT 7.31µM, DT40 TDP1 CPT 9.2µM
COc1cc(C2C=C(c3cccs3)Nc3ncnn32)cc(OC)c1OC (stereo not drawn)	TDP1 cell noCPT 0.65µM, DT40 TDP1 CPT 0.82µM (no result: ClpP mod)
c1ccc2oc(-c3[nH]ncc3CN(Cc3ccncc3)CC3CCCO3)cc2c1 (stereo not drawn)	TDP1 cell noCPT 25.9µM, DT40 TDP1 CPT inconclusive
O=C(NC1CCCCCC1)c1c(O)c2ccccc2[nH]c1=O	TDP1 cell noCPT inconclusive
CC1=C(C(=O)Nc2ccc(C)cc2C)C(c2cccs2)n2nc(SCc3cccc(C)c3)nc2N1 (stereo not drawn)	TDP1 cell noCPT 18.4µM, DT40 TDP1 CPT 20.6µM
Cc1cc(C)c(CSc2ncnc3nc[nH]c23)c(C)c1	none (no result: ClpP mod)
Cc1ccccc1-c1cnc2c(c1)C(=O)N([C@H](C)CO)C[C@@H](C)[C@H](CN(C)C(=O)c1ccncc1)O2	none (no result: TDP1 block)
Cc1ccc(NS(=O)(=O)c2cccc(F)c2)cc1C	none (no result: ClpP mod, TDP1 cell noCPT, DT40 TDP1 CPT)
O=C1c2ccccc2C(=O)N1CCc1c(-c2[nH]c3ccccc3c2CCN2C(=O)c3ccccc3C2=O)[nH]c2ccccc12	TDP1 cell noCPT 18µM, DT40 TDP1 CPT 21µM (no result: TDP1 block)
Oc1ccc(C=NNc2ccccn2)c(O)c1	TDP1 cell noCPT 2.9µM, DT40 TDP1 CPT 4.1µM (no result: TDP1 block)
O=C(c1nn2c(C(F)(F)F)cc(-c3ccccc3)nc2c1Cl)N1CCN2CCCC2C1 (stereo not drawn)	TDP1 cell noCPT inconclusive, DT40 TDP1 CPT 21µM
O=C(CN1C(=O)c2cccnc2Oc2ccc(Cl)cc21)Nc1cccc(C(F)(F)F)c1	TDP1 cell noCPT 18µM, DT40 TDP1 CPT inconclusive
CN(C(=O)c1cccc(NC(=O)Cc2cccc(NC(=O)C3CCCN(C(=O)c4ccccc4)C3)c2)c1)C1CCC1 (stereo not drawn)	TDP1 cell noCPT inconclusive, DT40 TDP1 CPT inconclusive (no result: TDP1 block)
Cc1cccc(N2CCN(C(=O)Cn3ncc4c3-c3cc(C)ccc3OC4)CC2C)c1 (stereo not drawn)	TDP1 cell noCPT 23µM, DT40 TDP1 CPT 23µM
O=C(NC(=S)N1CCN(c2nc(-c3ccccc3)cs2)CC1)c1cncc(Br)c1	TDP1 cell noCPT inconclusive, DT40 TDP1 CPT 10µM
Cc1ccc(S(=O)(=O)N2C3CC(c4ccccc4)N(S(=O)(=O)c4cccc(Cl)c4)CC3C(=O)C[C@H]2c2ccccc2)cc1 (stereo partly drawn)	none (no result: TDP1 block)
Cc1cccc(Nc2nc(N)nc(-c3oc4ccccc4c3C)n2)c1	TDP1 cell noCPT 25.9µM, DT40 TDP1 CPT inconclusive (no result: ClpP mod)
C=CCN1[C@@H](C(C)C)COCCS1(=O)=O	none (no result: TDP1 block)
Cc1ccc(NC(=O)CSc2ccc(-c3ccccn3)nn2)cc1	TDP1 cell noCPT inconclusive, DT40 TDP1 CPT inconclusive (no result: ClpP mod)
COc1cc2c(c(OC)c1OC)C(c1ccc3c(c1)OCO3)CC(=O)O2 (stereo not drawn)	none
Cc1ccsc1C(=O)N1CCCC(CO)(Cc2ccccc2F)C1 (stereo not drawn)	TDP1 cell noCPT inconclusive (no result: ClpP mod)
O=C(OCC(=O)N1CCCc2ccccc21)c1cc(Br)ccc1O	none
CSc1ccc(CNC(=O)Cn2ccc3cc(S(=O)(=O)N4CCCC4)ccc32)cc1	TDP1 cell noCPT inconclusive, DT40 TDP1 CPT inconclusive
CCC(=O)Nc1nnc(-c2ccncc2)s1	ClpP mod 16µM
COc1cc(OC)cc(-c2sc3ccc(OC)cc3c2C#CCO)c1	ClpP mod inconclusive, TDP1 cell noCPT 21µM, DT40 TDP1 CPT inconclusive
Cc1ccc(OCc2ccc(C(=O)Nc3c(C)nn(Cc4c(F)c(F)c(F)c(F)c4F)c3C)o2)c([N+](=O)[O-])c1	TDP1 cell noCPT 18µM, DT40 TDP1 CPT 13µM
CC(C)COC(=O)NCCOC(=O)Nc1cccc(Cl)c1	TDP1 cell noCPT 16.4µM, DT40 TDP1 CPT 16.4µM
COc1ccc(-n2cc(C(=O)OCc3ccc(Cl)cc3)c3ccccc3c2=O)cc1	none
Cn1cnc(S(=O)(=O)N2CCCCC2c2cc(C(=O)Nc3ccccc3Cl)no2)c1 (stereo not drawn)	none (no result: TDP1 block)
Nc1sc(Cc2ccccc2)cc1C(=O)c1c(-c2ccccc2)[nH]c2ccccc12	TDP1 cell noCPT 4.61µM, DT40 TDP1 CPT 3.66µM (no result: TDP1 block)
CC(NC(=O)c1cc2c(s1)CS(=O)(=O)C2)c1ccccc1 (stereo not drawn)	none
O=C(Cn1ncc2c1-c1ccccc1OC2)N1CCN(c2ccccc2)CC1	TDP1 cell noCPT 16µM
O=C(c1csnn1)N1CCC[C@@]2(CCN(c3ccccc3)C2)C1	TDP1 cell noCPT inconclusive (no result: ClpP mod, TDP1 block)
Cc1ccc(C(=O)NC(=S)N2CCN(C)CC2)cc1	none
CCCCCCSc1ccc([C@H]2N[C@@](Cc3ccccc3)(C(=O)OC)[C@H]3C(=O)N(CC)C(=O)[C@@H]23)cc1	TDP1 cell noCPT 18µM, DT40 TDP1 CPT inconclusive
COc1ccc(CCNC(=O)c2cccc(S(=O)(=O)N3CCc4ccccc4C3)c2)cc1	TDP1 cell noCPT inconclusive, DT40 TDP1 CPT inconclusive
O=C(COC(=O)c1ccccc1SCC(=O)N1CCCC1)NCc1ccccc1	none
O=C(Nc1cccnc1Cl)c1cc2ccccc2o1	none (no result: TDP1 block)
CCOC(=O)/C(C#N)=C/c1cc(C)n(-c2ccc(C)cc2)c1C	TDP1 cell noCPT 18µM, DT40 TDP1 CPT 18µM
COCCNC(=O)c1ccc2c(c1)N(Cc1ccc(C(F)(F)F)cc1)C(=O)c1ccccc1S2	TDP1 cell noCPT inconclusive, DT40 TDP1 CPT 16µM
O=C(C1CCC1)N1CCc2cc(S(=O)(=O)NCCc3ccccc3)ccc21	TDP1 cell noCPT inconclusive, DT40 TDP1 CPT inconclusive
CC1(C(=O)Nc2cccc(-n3cnnn3)c2)Cc2ccccc2C(=O)O1 (stereo not drawn)	ClpP mod 35µM
COc1ccc(-n2ncc(C(=O)N3CCN(c4ccccn4)CC3)c2C2CCN(C(=O)OC(C)(C)C)CC2)cc1	TDP1 cell noCPT 20.6µM, DT40 TDP1 CPT inconclusive
Fc1cccc(Nc2nc3ccccc3n3nnnc23)c1	TDP1 cell noCPT inconclusive, DT40 TDP1 CPT inconclusive
C#CC(=O)N(c1cc(OC)ccc1OC)C(C(=O)NC1CCCC1)c1cccs1 (stereo not drawn)	TDP1 cell noCPT 2.1µM, DT40 TDP1 CPT 2.3µM
CSc1nc(NCCOC(C)=O)c(C#N)c(-c2ccc(C(C)(C)C)cc2)n1	TDP1 cell noCPT 16µM, DT40 TDP1 CPT inconclusive
